Source: PubChem BioAssay
RGS12 GoLoco inh – qHTS Assay for Inhibitors of RGS12 GoLoco Motif Activity (Red Fluorophore) | Guanine nucleotide-binding protein G(i) subunit alpha-1 (Homo sapiens), P63096 | Gai1:RGS12 GoLoco peptide FP, rhodamine, 10 min | Potency, µM (doses to about 61.6 µM), without a hit: at the highest dose activity, negative = inhibition, hits mostly inhibitors | hit rate 0.44% among 230,000 | AID 880, 2007; active = well fitted inhibition curve with a large enough effect, not every such curve was filed as active; inactive = no such curve, though single readings can be large or run the other way; note: potency is the fitted concentration of half-maximal effect; nearly all actives have a fitted effect of over 30% in size
PI5P4Ka inh – qHTS for Inhibitors of phosphatidylinositol 5-phosphate 4-kinase (PI5P4K) | hit rate 1.2% among 330,000 | max response, % | PI5P4Kalpha enzyme, ADP-Glo luminescence, 60 min; active compounds read low | Phosphatidylinositol 5-phosphate 4-kinase type-2 alpha (Homo sapiens), P48426; active = max response of -50% or lower; inconclusive = between -30% and -50%; inactive = -30% or higher; note: value at the top dose of about 77 µM
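Single end-point luminescence (ADP-Glo) quantified ADP from PI5P4Kalpha turnover; ATP 5 microM final, 1 h at RT, 0.1% CHAPS and 0.28 mM EGTA in HEPES pH 7.4.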
PI4K2A inh – qHTS for small molecular inhibitors of PI4K2A. purified PI4K2A, ADP-Glo luminescence, 1 h; active compounds read low. AID 1346378, 2018. hit rate 0.13% among 420,000. activity change, negative = inhibition, % at 76.9 µM; in the data active = activity change below about -50%; inconclusive = mostly about -30% to -49%;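 note: -100% = wells without enzyme as full effect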
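PI4K2A activity was measured by ADP-Glo luminescence: enzyme (4 ug/mL stock) and phosphatidylinositol (1.2 mM stock) in Tris pH 7.5/MgCl2/EGTA/Triton X-100 buffer were reacted with ATP (300 microM stock) for one hour at ambient temperature.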
Pin1 inh – qHTS Assay to Find Inhibitors of Pin1. Pin1 FP peptide displacement, HiFluor488, 10 min. Potency, µM (top dose mostly 115 µM), inactives show top-dose activity, negative = inhibition, most hits filed as inhibitors. hit rate 0.009% among 390,000. AID 504891, 2011; active = well fitted inhibition curve with a large enough effect in the polarisation, with a control signal flat, not every such curve was filed as active; inconclusive = small, poorly fitted or top-dose-only effect, or effect the other way, or a change in a side signal; inactive = no such curve, though single readings can be large or run the other way; the % refers to the polarisation; note: potency is the fitted concentration of half-maximal effect
Target sequence (Q13526 whole entry, looked up): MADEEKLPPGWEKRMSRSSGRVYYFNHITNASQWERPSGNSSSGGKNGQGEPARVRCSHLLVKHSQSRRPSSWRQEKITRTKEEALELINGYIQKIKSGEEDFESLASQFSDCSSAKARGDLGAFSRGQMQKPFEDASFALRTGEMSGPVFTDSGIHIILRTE
PGK inhibitor – qHTS Assay to Find Inhibitors of Phosphoglycerate Kinase. Phosphoglycerate kinase, glycosomal (Trypanosoma brucei brucei), P07378. PGK/GAPDH coupled, Kinase-Glo luminescence, 60 min. Potency, µM (titrated, usually from 57.5 µM), for inactives: at the top dose activity change, negative = inhibition, hits mostly inhibitors. hit rate 0.043% among 380,000. AID 602233, 2012; note: potency is the fitted concentration of half-maximal effect; nearly all actives have a fitted effect of over 60% in size
Target sequence (P07378 whole entry, looked up): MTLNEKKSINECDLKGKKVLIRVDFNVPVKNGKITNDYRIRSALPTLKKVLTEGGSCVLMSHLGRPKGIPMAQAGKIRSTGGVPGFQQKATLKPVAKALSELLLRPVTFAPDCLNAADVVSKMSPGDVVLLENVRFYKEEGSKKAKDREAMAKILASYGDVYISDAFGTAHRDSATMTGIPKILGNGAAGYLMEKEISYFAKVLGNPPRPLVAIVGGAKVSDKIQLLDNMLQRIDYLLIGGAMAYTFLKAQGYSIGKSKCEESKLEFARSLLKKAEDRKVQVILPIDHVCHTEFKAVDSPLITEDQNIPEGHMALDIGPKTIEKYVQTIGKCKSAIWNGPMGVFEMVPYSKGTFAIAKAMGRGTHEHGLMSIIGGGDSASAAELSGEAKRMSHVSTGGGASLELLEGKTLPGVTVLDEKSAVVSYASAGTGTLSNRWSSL
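Recombinant glycosomal PGK reaction used 1,3-bisphosphoglycerate generated in-well by GAPDH (100nM final) in 100mM TEA pH 7.6, 5mM MgCl2, 0.01% Tween-20. After 60 minutes at room temperature, ATP was read by Kinase-Glo Plus luminescence end-point.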
KAT2A inh – qHTS Assay for Inhibitors of GCN5L2; GCN5L2 HAT assay, ThioGlo1 CoA-SH fluorescence; hit rate 0.21% among 390,000; Potency, µM (doses to about 58.9 µM), for inactives: top-dose activity change, negative = inhibition, actives largely listed as inhibitors; note: potency is the fitted concentration of half-maximal effect
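Free CoA generated was detected with ThioGlo1 (50uM) fluorescence at Ex340nm/Em540nm, read immediately and after 20 min at room temperature. Enzyme, 20 nM in HEPES pH 7.5 buffer, saw compounds 15 min before adding 75uM H3(1-25) peptide and 70uM acetyl-CoA.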
Starred values were filed as active, the others as inactive; i = inactive; ? = inconclusive; / = no result given; ! = a repeat was not active; [ ] = remark or other dose. Compounds with a hit are over-represented: about 1.2% of the library has one in this group of screens. Unless noted, calls come from the whole dose curve; as a rule, active = well fitted curve in the direction sought with a large enough effect; inconclusive = small, poorly fitted or top-dose-only effect, or another doubt; inactive = no such curve, though single readings can be large; an effect the other way counts as inactive or inconclusive. Unless noted, % is set by controls: 0 for no effect and ±100 for the full control effect.

SMILES | RGS12 GoLoco inh | PI5P4Ka inh | PI4K2A inh | Pin1 inh | PGK inhibitor | KAT2A inh
COc1cc(N=c2ssnc2Cl)cc(OC)c1 | 16µM* | -79* | 3 | 9% | -6% | 22µM*
C[C@H]1CN=C(Nc2ccccc2)N1CC1CCCCC1 | / | 2 | 0 | 0% | -3% | 0%
Cc1ccc(S(=O)c2ccc([N+](=O)[O-])c3nonc23)cc1 (stereo unspecified) | / | -100* | -17 | / | -18% | /
O=C(O)C(S)[C@@H](S)C(=O)O (stereo partly specified) | 2% | / | / | / | / | 7.1µM*
CCCc1cc(CNC(=O)C2CCC(=O)N(Cc3ccccc3OC)C2)on1 (stereo unspecified) | / | 4 | 2 | 0% | 9% | -4%
COc1cc(CC(=O)Nc2ccc(S(=O)(=O)N(C)C)cc2)cc(OC)c1OC | 7.9µM* | / | -5 | -1% | 6% | 1%
Cc1ccc(-c2cnn(-c3ccccc3)c2N)cc1 | / | ? | -76* | 2% | ? | -8%
Nc1nc(N)c(N=Nc2ccc(Cl)cc2)c(=O)[nH]1 | 2% | -77* | -8 | 8% | -2% | -7%
O=C1NC(=S)SC1=Cc1ccc(Cl)cc1 | / | -51* | -13 | -1% | -7% | /
COc1ccc(/C=C2/SC(=O)NC2=O)cc1 | 8% | ? | -3 | 8% | i | 1%
Cc1ccc(CNC(=O)CCS(=O)(=O)c2ccc(Br)cc2)cc1 | -22% | -1 | -4 | / | ? | ?
Nc1nc(Nc2cccc(Cl)c2)sc1C(=O)c1ccc(F)cc1 | / | / | -6 | ? | 9% | -6%
COC(=O)[C@@H]1C[C@@]2(O)[C@@H](O)[C@@H](O)[C@@H](O)C[C@H]2N1CC(c1ccccc1)c1ccccc1 | -7% | -3 | 0 | -1% | -5% | 3%
COc1ccc(C2CC(=O)N3CN(C4CCCCC4)CSC3=C2C#N)cc1 (stereo unspecified) | / | / | -4 | -21% | -6% | 25µM*
Cc1nnc(C)n1/N=C/c1cc(Br)cc(Br)c1O | -5% | -50* | -10 | ? | -7% | -10%
Cc1cc(-c2ccccc2)[nH]c(=O)c1C#N | 2% | 0 | -3 | -2% | 6% | -4%
CCOC(=O)Cc1ccc2sc(-c3ccccc3)nc2c1 | 10% | -8 | -72* | 1% | ? | -5%
O=C1N/C(=C\c2ccc(O)cc2)C(=O)c2ccccc21 | 8% | / | -50* | 4% | -15% | -1%
N#CC(C#N)=C(N)/C(C#N)=C/c1cc(O)c(O)c(O)c1 | 179% | -67* | -17 | ? | -28% | -9%
O=C(NC(=S)Nc1ccc2c(c1)OCCO2)c1ccccc1F | 8% | 4 | 2 | -1% | -7% | -4%
O=C(NCc1ccco1)c1cccc2c1C(=O)c1ccc(/C=C/c3ccccc3)cc1S2(=O)=O | / | -72* | -18 | ? | ? | ?
COc1ccc(C)cc1-n1c(SCC(=O)N2CCOCC2)nc2ccccc2c1=O | / | -1 | 6 | / | -1% | /
CC1(C)CC(N2CCCCC2)=CC(=[N+]2CCCCC2)C1 | 2.5µM* | -5 | -2 | -3% | -6% | -18%
COc1cc(/C=C/c2onc(C)c2[N+](=O)[O-])cc(OC)c1OC | / | -11 | 2 | 1% | 6% | /
CC1=C(C(=O)OCc2ccccc2)C(c2ccc(Cl)cc2)NC(=O)N1CCCC(=O)O (stereo unspecified) | / | -100* | -5 | 4% | i | -5%
SMILES | RGS12 GoLoco inh | PI5P4Ka inh | PI4K2A inh | Pin1 inh | PGK inhibitor | KAT2A inh
COc1cccc(N=C2NC(=O)/C(=C/c3cc([N+](=O)[O-])ccc3O)S2)c1 | / | -76* | 5 | ? | ? | -19%
COc1ccc(-c2ccc(=O)n(CC(=O)Nc3ccc(C)cc3C)n2)cc1 | / | / | 1 | 15% | -4% | -3%
CCCCCCCCCCCCCC[N+](C)(C)C | / | / | 0 | / | / | -4%
CC(C)c1nc(CN(C)C(=O)N[C@H](C(=O)N[C@@H](Cc2ccccc2)C[C@H](O)[C@H](Cc2ccccc2)NC(=O)OCc2cncs2)C(C)C)cs1 | 8% | / | -2 | / | / | 28µM*!
O=C(O)[C@@H](O)[C@H](O)[C@H](O)[C@@H](O)C(=O)O | / | / | -1 | / | / | /
CC(C)c1ccc(S(=O)(=O)N2CCN(CCC(=O)Nc3ccc(N(C)C)cc3)CC2)cc1 | -21% | 6 | -4 | 1% | 5% | -2%
Cc1ccc2c(c1)[nH]c1c(=O)n(CCC3=CCCCC3)cnc12 | -17% | / | / | / | / | 2.5µM*
Cc1c(/C=C2\SC(=Nc3cccc(C(=O)O)c3)NC2=O)c2ccccc2n1C | 14% | -79* | 2 | 43% | -11% | 0%
Fc1ccc(Nc2nnc(C(F)(F)F)s2)cc1Cl | 0% | 31 | 3 | 0% | 1% | -5%
CCN(c1ccc(NC(=O)COC(=O)c2cccs2)cc1)C(C)C | -19% | -6 | -5 | -9% | 1% | 0%
O=C1OC(c2cccs2)=N/C1=C/c1ccc(-c2cccc(C(=O)O)c2)o1 | 23% | -70* | -7 | / | -22% | -22%
Cc1cccc(NC2=C(NC(=O)c3ccccc3)C(=O)c3ccccc3C2=O)c1 | 16% | -62* | -18 | ? | -15% | -9%
COC/C=C/C1=CC2=CC(=O)C(C)(OC(=O)c3ccco3)C(=O)C2=CO1 (stereo unspecified) | 27% | / | / | / | / | 0%
